For seven compounds, nuclei count, normalised and p53-positive nuclei, normalised results are on record in PubChem BioAssay AID1508601 (ICCB-Longwood Screening Facility, Harvard Medical School, 2020).

Hit rate of the full screen: of about 5,700 compounds, about 85 (1%) were called active. No stated cut-off is given here; in the data, active means p53-positive nuclei above about 36% (passing the limit was not always enough); inactive means the rest. The entries come from a sample that favours actives as a whole.

The nature of assay [1]: nuclear p53 accumulation, HPV+ cells – imaging, p53-positive nuclei imaging, 24 h, 48 h (AID 1508601). The settings on record: 24/48 h.
The target of assay [2] is Cellular tumor antigen p53 (Homo sapiens) (UniProt P04637). The assay is described as above. The settings on record: 24/48 h, stronger effect = higher value.
Cellular tumor antigen p53 (Homo sapiens), sequence (P04637 whole entry, looked up): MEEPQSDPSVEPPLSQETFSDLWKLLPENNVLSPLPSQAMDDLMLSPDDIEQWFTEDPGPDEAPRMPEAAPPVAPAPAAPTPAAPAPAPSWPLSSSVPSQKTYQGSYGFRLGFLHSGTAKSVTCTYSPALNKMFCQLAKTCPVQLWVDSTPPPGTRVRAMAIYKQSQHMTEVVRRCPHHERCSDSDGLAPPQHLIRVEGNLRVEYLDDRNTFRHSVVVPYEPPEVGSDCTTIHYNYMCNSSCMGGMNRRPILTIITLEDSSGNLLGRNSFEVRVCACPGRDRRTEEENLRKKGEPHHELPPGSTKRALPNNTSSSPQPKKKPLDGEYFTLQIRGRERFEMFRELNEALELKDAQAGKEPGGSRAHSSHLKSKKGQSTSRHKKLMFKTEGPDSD
The mark [3] stands for this setting: measured here: cell number at 24 h, Library stock concentration: 80 uM.
The mark [4] stands for this setting: measured here: cell number at 24 h, Library stock concentration: 400 uM.
[5] abbreviates: measured here: cell number at 24 h, Library stock concentration: 2 mM.
Where [6] appears, read: measured here: cell number at 24 h, Library stock concentration: 10 mM.
[7] abbreviates: measured here: cell number at 48 h, Library stock concentration: 80 uM.
Setting [8] is: measured here: cell number at 48 h, Library stock concentration: 400 uM.
Setting [9] is: measured here: cell number at 48 h, Library stock concentration: 2 mM.
Where [10] appears, read: measured here: cell number at 48 h, Library stock concentration: 10 mM.
Setting [11] is: Library stock concentration: 80 uM.
Where [12] appears, read: Library stock concentration: 400 uM.
Where [13] appears, read: Library stock concentration: 2 mM.
The mark [14] stands for this setting: Library stock concentration: 10 mM.
[15] abbreviates: measured here: p53 positive nuclei at 24 h, Library stock concentration: 80 uM.
[16] abbreviates: measured here: p53 positive nuclei at 24 h, Library stock concentration: 400 uM.
Setting [17] is: measured here: p53 positive nuclei at 24 h, Library stock concentration: 2 mM.
Where [18] appears, read: measured here: p53 positive nuclei at 24 h, Library stock concentration: 10 mM.
Where [19] appears, read: measured here: cell number at 24 h, Library stock concentration: 3.33 mM.
[20] abbreviates: measured here: cell number at 48 h, Library stock concentration: 3.33 mM.
[21] abbreviates: Library stock concentration: 3.33 mM.
Where [22] appears, read: measured here: p53 positive nuclei at 24 h, Library stock concentration: 3.33 mM.
[23] abbreviates: measured here: cell number at 24 h, concentration not given here.
Setting [24] is: measured here: cell number at 48 h, concentration not given here.
Setting [25] is: measured here: p53 positive nuclei at 24 h, concentration not given here.

For the compound `O=Nc1c(O)[nH]c2c(Cl)c(Cl)ccc12`, the nuclei count, normalised came out at 111% in assay [1] (setting [3]); 99.5% in assay [1] (setting [4]); 83.2% in assay [1] (setting [5]); 73.5% in assay [1] (setting [6]); 109% in assay [1] (setting [7]); 99% in assay [1] (setting [8]). The values for the nuclei count, normalised in assay [1] (setting [9]) and in assay [1] (setting [10]) were 54.9% and 33.7%, respectively. The p53-positive nuclei, normalised in assay [2] (setting [11]) was 0.16% (inactive); in assay [2] (setting [12]), -0.101% (inactive); in assay [2] (setting [13]), 48.3% (inactive); in assay [2] (setting [14]), 84.3% (active); in assay [2] (setting [15]) it was 0.217%; in assay [2] (setting [16]), 0.0912%. In addition, the values for the p53-positive nuclei, normalised in assay [2] (setting [17]) and in assay [2] (setting [18]) were 2.93% and 8.66%, respectively.

For the compound `CC(C)C(=O)Oc1ccc(CO)cc1C(CCN(C(C)C)C(C)C)c1ccccc1` (stereo unspecified), the nuclei count, normalised in assay [1] (setting [19]) is 113%; in assay [1] (setting [20]), 108%. In addition, the p53-positive nuclei, normalised in assay [2] (setting [21]) was -0.0601% (inactive); in assay [2] (setting [22]), -0.451%.

On to `CCCCC[C@H](O)/C=C/[C@@H]1[C@H](CCCCCCC(=O)O)[C@H](O)C[C@H]1O`, for which the nuclei count, normalised in assay [1] (setting [23]) was determined as 103%; in assay [1] (setting [24]) it was 107%. In addition, the p53-positive nuclei, normalised was -0.142% (inactive) in assay [2] (concentration not given here) and -0.0664% in assay [2] (setting [25]).

Turning to `O=C1C(c2c(O)[nH]c3ccccc23)=Nc2ccccc21`, the nuclei count, normalised in assay [1] (setting [19]) was determined as 97.7%; in assay [1] (setting [20]), 95.2%. Also, the p53-positive nuclei, normalised was 0.364% (inactive) in assay [2] (setting [21]) and -0.221% in assay [2] (setting [22]).

For `O=Nc1c(-c2c(O)[nH]c3cc(Br)ccc23)[nH]c2ccccc12`, the nuclei count, normalised was 102% in assay [1] (setting [3]); 111% in assay [1] (setting [4]); 106% in assay [1] (setting [5]); 116% in assay [1] (setting [19]); 63.9% in assay [1] (setting [6]); 104% in assay [1] (setting [23]). Moreover, the nuclei count, normalised in assay [1] (setting [7]) was 106%; in assay [1] (setting [8]), 106%; in assay [1] (setting [9]), 91.1%; in assay [1] (setting [20]), 101%; in assay [1] (setting [10]) it was 46.7%; in assay [1] (setting [24]) it was 113%. Also, the p53-positive nuclei, normalised in assay [2] (setting [11]) is -0.018% (inactive); in assay [2] (setting [12]), 0.858% (inactive); in assay [2] (setting [13]), 4.32% (inactive); in assay [2] (setting [21]) it was 1.69% (inactive); in assay [2] (setting [14]), 89.3% (active); in assay [2] (concentration not given here), 0.377% (inactive). For the same compound, the p53-positive nuclei, normalised in assay [2] (setting [15]) is -0.0496%; in assay [2] (setting [16]), 0.519%; in assay [2] (setting [17]), 1.14%; in assay [2] (setting [22]), 0.53%; in assay [2] (setting [18]) it was 71.9%; in assay [2] (setting [25]), 0.0936%.

As to `O=C1Cc2c([nH]c3ccc(Br)cc23)-c2ccccc2N1`, the nuclei count, normalised in assay [1] (setting [23]) amounted to 97.1%; in assay [1] (setting [24]), 104%. In addition, the p53-positive nuclei, normalised in assay [2] (concentration not given here) is -0.0157% (inactive); in assay [2] (setting [25]), 0.0601%.

Regarding `OCC1OC(n2cnc3c2NC=NCC3O)CC1O` (stereo unspecified), the nuclei count, normalised in assay [1] (measured here: cell number at 24 h, Library stock concentration: 500 nM) turned out to be 123%; in assay [1] (measured here: cell number at 24 h, Library stock concentration: 1.5 uM) it was 117%; in assay [1] (measured here: cell number at 24 h, Library stock concentration: 4.6 uM), 116%; in assay [1] (measured here: cell number at 24 h, Library stock concentration: 13.7 uM), 127%; in assay [1] (measured here: cell number at 24 h, Library stock concentration: 41 uM) it was 122%; in assay [1] (measured here: cell number at 24 h, Library stock concentration: 123 uM), 124%. For the same compound, the nuclei count, normalised in assay [1] (measured here: cell number at 24 h, Library stock concentration: 370 uM) amounted to 121%; in assay [1] (measured here: cell number at 24 h, Library stock concentration: 1.111 mM) it was 120%; in assay [1] (measured here: cell number at 24 h, Library stock concentration: 3.333 mM) it was 122%; in assay [1] (setting [6]) it was 117%; in assay [1] (measured here: cell number at 48 h, Library stock concentration: 500 nM) it was 119%; in assay [1] (measured here: cell number at 48 h, Library stock concentration: 1.5 uM) it was 112%. Also, the nuclei count, normalised in assay [1] (measured here: cell number at 48 h, Library stock concentration: 4.6 uM) stood at 114%; in assay [1] (measured here: cell number at 48 h, Library stock concentration: 13.7 uM) it was 119%; in assay [1] (measured here: cell number at 48 h, Library stock concentration: 41 uM), 118%; in assay [1] (measured here: cell number at 48 h, Library stock concentration: 123 uM), 113%; in assay [1] (measured here: cell number at 48 h, Library stock concentration: 370 uM) it was 117%; in assay [1] (measured here: cell number at 48 h, Library stock concentration: 1.111 mM) it was 114%. Also, the nuclei count, normalised in assay [1] (measured here: cell number at 48 h, Library stock concentration: 3.333 mM) was found to be 113%; in assay [1] (setting [10]), 114%. Moreover, the p53-positive nuclei, normalised is -0.173% (inactive) in assay [2] (Library stock concentration: 500 nM); -0.175% (inactive) in assay [2] (Library stock concentration: 1.5 uM); -0.091% (inactive) in assay [2] (Library stock concentration: 4.6 uM); -0.0972% (inactive) in assay [2] (Library stock concentration: 13.7 uM); 0.0195% (inactive) in assay [2] (Library stock concentration: 41 uM); 0.029% (inactive) in assay [2] (Library stock concentration: 123 uM). In addition, the p53-positive nuclei, normalised in assay [2] (Library stock concentration: 370 uM) was -0.058% (inactive); in assay [2] (Library stock concentration: 1.111 mM) it was -0.0904% (inactive); in assay [2] (Library stock concentration: 3.333 mM), -0.125% (inactive); in assay [2] (setting [14]), -0.0529% (inactive); in assay [2] (measured here: p53 positive nuclei at 24 h, Library stock concentration: 500 nM), -0.0351%; in assay [2] (measured here: p53 positive nuclei at 24 h, Library stock concentration: 1.5 uM), -0.148%. Moreover, the p53-positive nuclei, normalised in assay [2] (measured here: p53 positive nuclei at 24 h, Library stock concentration: 4.6 uM) was -0.0281%; in assay [2] (measured here: p53 positive nuclei at 24 h, Library stock concentration: 13.7 uM), 0.0187%; in assay [2] (measured here: p53 positive nuclei at 24 h, Library stock concentration: 41 uM), -0.0912%; in assay [2] (measured here: p53 positive nuclei at 24 h, Library stock concentration: 123 uM), -0.0944%; in assay [2] (measured here: p53 positive nuclei at 24 h, Library stock concentration: 370 uM), -0.0326%; in assay [2] (measured here: p53 positive nuclei at 24 h, Library stock concentration: 1.111 mM), -0.148%. Moreover, the p53-positive nuclei, normalised in assay [2] (measured here: p53 positive nuclei at 24 h, Library stock concentration: 3.333 mM) is -0.0881%; in assay [2] (setting [18]), -0.148%.
